Inhibition data for 5 compounds are collected here from PubChem BioAssay AID1085 (Emory University Molecular Libraries Screening Center, 2008).

The whole screen tested about 220,000 compounds, of which about 930 (0.42%) were called active. The full list was thinned out, with actives kept by preference. Values without a mark were called inactive. No stated cut-off is given here; in the data, active means inhibition above about 50%; inactive means the rest.

The assay deals with Glycoprotein 42 (Epstein-Barr virus (strain AG876)) (UniProt Q1HVG2). The assay can be described thus: EBV glycoprotein 42 binding blockers – biochemical, uHTS, fluorescence polarization, primary screen (AID 1085). As to conditions: Fluorescence polarization binding assay, mP read-out; active compounds read high; tested at 21.74 µM. (In fluorescence polarisation assays a small probe gives low polarisation when free and higher when bound to something large.)
Sequence of Glycoprotein 42 (Epstein-Barr virus (strain AG876)) (Q1HVG2 whole entry, looked up): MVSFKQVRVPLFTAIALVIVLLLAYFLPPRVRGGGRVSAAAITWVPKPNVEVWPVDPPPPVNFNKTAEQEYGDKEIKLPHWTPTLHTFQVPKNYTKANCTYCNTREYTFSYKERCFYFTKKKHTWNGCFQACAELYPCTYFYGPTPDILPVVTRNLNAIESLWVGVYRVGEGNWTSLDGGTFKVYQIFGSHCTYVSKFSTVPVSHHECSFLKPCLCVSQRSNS
In the case of `O=C1NC(=O)N(c2ccc(F)cc2)C(=O)/C1=C/c1ccc2c(c1)CCCN2Cc1ccccc1`, the inhibition is 187% (active).
Turning to `O=C1NC(=O)N(c2ccccc2)C(=O)/C1=C/c1ccc([N+](=O)[O-])s1`, the inhibition was -9.65%.
As for `CN(C)CC1Oc2ccccc2OC1(O)c1ccccc1` (stereo not given), the figure is -12%; as for `O=c1[nH]c(=O)n(CCc2ccccc2)c(O)c1/C=N/N1CCOCC1`, -16.8%.
The figure for `Cc1cccc(N2C(=O)NC(=O)/C(=C\c3cnn(-c4ccccc4)c3)C2=O)c1` is -3.6%.

The term inhibition denotes the relative decrease from the control value, in per cent.
